Experimental data reported in ChEMBL document CHEMBL3988442, “University of Dundee, Small-Polar-MMV Screening Library” (2021).
About 13,000 (27%) of roughly 48,000 compounds showed an effect of 50% or more. The list shows a part of the results.

Test system: Wolbachia pipientis
Test: Anti-Wolbachia Cell-Based Screen
Assay type: functional
Parameters: scale not given: in the data most compounds retested in dose-response had high values
Conditions: 5 µM

| Compound | Percent Effect |
| --- | --- |
| COCCO[C@@H]1CCN(C(=O)c2ccc(C)o2)[C@@H]1Cc1cccnc1.O=C(O)C(F)(F)F | 18.38% |
| CSc1cccc(CN2CCC(CCC(=O)NC3CC3)CC2)c1 | 0.2093% |
| CNC(=O)CN1CCC(c2nn(C)c(=O)n2-c2ccccc2)CC1 | 1.276% |
| CCN1CC2(CCN(C(=O)C(C)Oc3ccc(F)cc3F)CC2)OC1=O (configuration not stated) | -0.4228% |
| COCC(=O)N1CCCC1c1nccnc1Nc1ncccn1 (configuration not stated) | 112.6% |
| Cc1ncccc1C(=O)NCc1ccccc1CN(C)Cc1ccco1 | 15.52% |
| CC(C)Oc1ccc(C(=O)N2CCCC2c2cnn(C)c2)cn1 (configuration not stated) | 97.67% |
| O=C(O)C(F)(F)F.O=C(O)CCC(=O)N1CCN(CC2CC2)c2ncccc2C1 | -20.91% |
| O=C(O)C(F)(F)F.O=C1COC2(CCN(Cc3ccoc3)CC2)CN1c1ccccc1 | 110.1% |
| Cc1cnn(C2CCCN(C(=O)Cn3ccc(=O)n(C)c3=O)C2)c1 (configuration not stated) | -20.71% |
| Cn1cc(CN2CCCn3cnc(COCC4CC4)c3C2)cn1 | -7.099% |
| CS(=O)(=O)CCOCCNc1ccc(Br)cn1 | -8.426% |
| OC1(CNCc2noc(Cc3ccccc3)n2)CCCNC1 (configuration not stated) | 0.3473% |
| Cc1noc([C@@]23CCO[C@@H]2CCN(C(=O)c2cc(C)[nH]c2C)C3)n1 | 12.25% |
| CCN(CC1CCOC1)C(=O)Nc1ccc(OC)nc1 (configuration not stated) | 9.48% |
| CN(Cc1nc2ccccc2s1)C1CCCN(c2cccnn2)C1 (configuration not stated) | 143.8% |
| CCCn1cc(Cl)c(C(=O)N2C[C@@H](O)[C@H](Oc3ccccc3)C2)n1 | 77.97% |
| Cc1noc(C)c1C(=O)NCC(C)N1CCc2ccccc21 (configuration not stated) | 136.7% |
| COc1ccccc1C(=O)N1CC(=O)N(C2CCCCC2)CC(O)C1 (configuration not stated) | 104.3% |
| Cl.Cn1ccnc1N1CCN(C(=O)Cc2ccc(F)cc2)CC1 | 9.363% |
| N#Cc1ccc(F)c(CSCCN2CCOCC2)c1 | -32.26% |
| O=C(O)c1cc2c(nc1-c1ccncc1)CCN(Cc1ccoc1)CC2 | -1.034% |
| O=C(c1cn2ccsc2n1)N1CCOCC(O)(CN2CCCC2)C1 (configuration not stated) | 6.26% |
| COC(=O)C(NC(=O)c1cc(C)ccc1C)c1cccnc1 (configuration not stated) | -6.12% |
| CN(C)CC1CN(C(=O)CCc2ccccc2)Cc2nccn2C1.O=C(O)C(F)(F)F (configuration not stated) | 96.55% |
| NC(=O)N1CCCC(C(=O)NCc2noc(Cc3ccccc3)n2)C1 (configuration not stated) | 9.14% |

| Compound | Percent Effect |
| --- | --- |
| CCOc1cc(C(=O)N(C)C)ccc1NC(=O)C(C)c1ccsc1 (configuration not stated) | -4.912% |
| CCCN1CCCn2nc(CNS(=O)(=O)c3ccc(C)cc3)cc2C1 | -4.266% |
| CCc1ncc(CN2CCCN(CC3CC3)C(C(C)C)C2)cn1 (configuration not stated) | -1.309% |
| CC(CNC(=O)OC(C)(C)C)N(C)C(=O)COc1ccccc1C#N (configuration not stated) | 101.4% |
| CCC(=O)N1CCC2(CC1)CC(N1CCOCC1)c1cc(C)ccc12.O=C(O)C(F)(F)F (configuration not stated) | 0.6162% |
| O=C(O)c1c[nH]c2cc(NS(=O)(=O)c3ccc(Cl)cc3F)ccc12 | 101.8% |
| CCc1ccc(CN2CCC3(CC2)CNC(=O)CO3)o1.O=C(O)C(F)(F)F | -11.34% |
| O=C(NCc1csc(Cc2ccccc2)n1)C1NCCc2[nH]cnc21 (configuration not stated) | -10.41% |
| O=C(NCc1nncn1-c1ccccc1)C1CC(=O)N(CC2CC2)C1 (configuration not stated) | -5.786% |
| Cc1cc(-c2nc(-c3ccccn3)nn2C2CCN(C)CC2)nc(C)n1 | -5.062% |
| COc1ccc(-n2ccc(C(=O)NCCN3CCCCCC3)n2)cc1 | 92.28% |
| COc1ccc(OC)c(CNc2nnc(C(C)(C)C)o2)c1 | 112.6% |
| CS(=O)(=O)c1ccc(CN2CCCC3(C2)C(=O)Nc2ccccc23)cc1 (configuration not stated) | 12.45% |
| CCOC(=O)c1ccc(NC(=O)c2c(O)nc3c(c2O)CCCC3)cc1 | 115.5% |
| CC(=O)N1CCCN(S(=O)(=O)c2cc3ccccc3o2)CC1 | -15.12% |
| CCn1ccnc1CNc1nccc(-c2cn(C)nc2C)n1 | -3.456% |
| CC(C)n1c(=O)c2ccccc2n(CCCN(C)C)c1=O.Cl | 74.16% |
| O=C(O)C(F)(F)F.O=C(O)c1c(-c2ccoc2)ncc2c1CCN(C1CCOC1)C2 (configuration not stated) | -27.15% |
| COc1cccc(-c2nc(CNCc3cccnc3)cs2)c1 | 6.915% |
| CCN(Cc1noc(CC(C)C)n1)Cc1ccccc1C(=O)O | 3.594% |
| CC(C1CCN(Cc2ccc(OC(F)F)cc2)CC1)N1CCOCC1 (configuration not stated) | 6.94% |
| COCC(=O)Nc1ccccc1Sc1c(C)n[nH]c1C | -1.881% |
| Cn1cc(C(=O)N[C@@H]2CN(Cc3ccc(F)cc3)[C@@H]3CCCO[C@@H]32)cn1.O=C(O)C(F)(F)F | -4.433% |
| O=C(O)C(F)(F)F.O=C(O)C(F)(F)F.O=C(O)C(F)(F)F.c1cc(CN2C[C@@H]3OCCN(CCN4CCCC4)[C@@H]3C2)cs1 | -11.54% |
| O=C(c1cnccn1)N1C[C@@H]2CC[C@H](C1)N(C(=O)CCc1ccsc1)C2 | 0.0629% |
| Cc1ccc(O)c(CN(Cc2ccccc2)Cc2nccs2)n1 | 11.33% |

| Compound | Percent Effect |
| --- | --- |
| O=C(NCc1ccccn1)NCC(O)c1ccccc1C(F)(F)F (configuration not stated) | -3.765% |
| CNC(=O)C1(C)CN(c2nc(C)cc(C)n2)CCO1 (configuration not stated) | 133.8% |
| CCOc1ccc(C(=O)N(C)Cc2nccn2CC(F)(F)F)cc1 | 117.2% |
| O=C(CC1CC1)N1CCN(Cc2ccncc2)c2ncccc2C1.O=C(O)C(F)(F)F.O=C(O)C(F)(F)F | 106.6% |
| O=C(CN1CCCCCCC1=O)NCc1ccccn1 | 8.013% |
| CCn1c(C)nnc1CN(C)C1CCN(CCn2cccn2)C1 (configuration not stated) | 0.3298% |
| O=C(c1ccc(Br)s1)N1CCN(Cc2ccc(OC(F)(F)F)cc2)CC1 | -12.95% |
| CCS(=O)(=O)N1Cc2ncn(CC3CC3)c2C(COCC2CC2)C1.O=C(O)C(F)(F)F (configuration not stated) | 98% |
| CCOc1ccc(Cl)c(C(=O)N2CCN(CC(C)(C)O)CC2)n1 | 117.3% |
| Cn1ccnc1-c1noc(NCc2ccc(Cl)cc2)n1 | 9.491% |
| CC(NC(=O)Nc1ccc(S(C)(=O)=O)cc1)c1ccc2c(c1)CC(=O)N2 (configuration not stated) | 11.72% |
| COc1cc(NC(=O)N(C)CC2CC2)ncn1 | -6.401% |
| CC(=O)Nc1nc(-c2ccc(C)c(C)c2)c[nH]1 | -24.79% |
| CC(=O)c1cc(CN2C[C@@H](N(C)C)[C@H](C(C)C)C2)cs1 | 13.8% |
| CC(O)CN1CCN(C(=O)c2cc3ccccc3n2C)CC1 (configuration not stated) | 80.19% |
| Cc1cc(C)n(-c2ccc(N3CCC(O)CC3)nc2)n1 | -17.54% |
| CCc1ncc2c(n1)CN(C(=O)CC(C)NC(C)=O)C2 (configuration not stated) | -5.882% |
| COc1cc(F)ccc1-c1cnc(N)cn1 | 4.903% |
| CN(C)C(=O)N1CCN(C(=O)c2cccc(Cl)c2)CC2(CNC(=O)C2)C1 (configuration not stated) | -8.821% |
| Cc1ccccc1NC(=O)NCCn1nc(C(F)(F)F)n(C)c1=O | 4.371% |
| CCC(C)(CC(=O)OC)NCc1c(C)noc1C (configuration not stated) | -10.12% |
| CCOC(=O)C1CCN(Cc2c(O)ccc3oc4c(c23)CCCC4)CC1 | 10.57% |
| Cc1ccc2nc(C3CCCN(Cc4ccccc4)C3)nc(O)c2c1 (configuration not stated) | 104.3% |
| Nc1nccc(N2CCNC(C(=O)NCc3ccccn3)C2)n1 (configuration not stated) | -0.8592% |
| CN(CC(=O)N1CCCC1)C(=O)c1cccn1CCc1ccccc1 | -6.272% |
| CC1CN(c2ccc(CNC(=O)NCc3ccoc3)cn2)CCO1 (configuration not stated) | 4.131% |

| Compound | Percent Effect |
| --- | --- |
| c1cc(CCN2CCCC2CN2CCCCC2)ccn1 (configuration not stated) | 39.01% |
| COc1cc2cc3c(nc2cc1OC)OCCN(Cc1ccco1)C3 | 100% |
| Cn1cc(-c2c(C#N)c(N)nc3c2CCc2[nH]ccc2-3)cc1C#N | -2.103% |
| Cc1nc(N2CCOCC2)nc2c1CCN(Cc1ccsc1)CC2.O=C(O)C(F)(F)F | -7.325% |
| CC(C)c1nc(CN(C)S(=O)(=O)c2cccs2)cs1 | 0.03171% |
| CNC(=O)NC(=O)CN(C)C(c1cccnc1)c1ccc(F)cc1F (configuration not stated) | -23.22% |
| COCC(=O)N1CCN(c2ncnc3cccc(F)c23)CC1 | 0.7263% |
| Cc1c(C(C)Nc2ncnc3sccc23)cnn1C (configuration not stated) | -5.704% |
| Cc1cn[nH]c1C1CCCCN1C(=O)CCc1ccc(F)cc1 (configuration not stated) | 129.4% |
| O=C(O)C(F)(F)F.O=c1cc(CNS(=O)(=O)C2CC2)nc2n1CCCN(CC1CC1)C2 | 107% |
| CC(=O)N1[C@H](Cn2cncn2)C[C@@H]2CN(C(=O)NC3CC3)CC[C@@H]21 | -0.06843% |
| FC(F)(F)c1nnc2n1CCN(c1nc(C3CC3)ns1)C2 | 7.167% |
| Cl.O=C(c1cccnc1)N1CCC2(CC1)CNc1c(F)cccc12 | 106.5% |
| CN(C)CCN(Cc1ccccc1)C(=O)C1=NNC(=O)CC1 | -7.83% |
| Cc1noc(C(C)N2CCN(CCN3CCCC3=O)CC2)n1 (configuration not stated) | 121% |
| COCC(c1ccccn1)N(C)C(=O)c1cc(-c2cccn2C)n[nH]1 (configuration not stated) | -5.051% |
| O=C(O)c1cc(N2C[C@H](NC(=O)C3CCOCC3)[C@@H](C3CC3)C2)ccn1 | -7.348% |
| CC(c1cccs1)N(C)C(=O)c1cc(CN(C)Cc2ccccc2)on1 (configuration not stated) | -11.33% |
| CN(C)CC(=O)N1CC(c2nn(C)c3nccnc23)C1 | 96.82% |
| CCCSCC(=O)N1C[C@@H]2CC[C@H](C1)N(Cc1ccccn1)C2=O | 6.181% |
| Cc1[nH]ncc1CCCNC(=O)Nc1ccc(C#N)cc1 | -18.53% |
| CC(SCCS(C)(=O)=O)c1nc(Cc2ccccc2)no1 (configuration not stated) | -6.547% |
| CC(=O)N1C[C@@H](c2ccsc2)[C@@H]2CN(Cc3cccc(Cl)c3)CC[C@@H]21 | 2.234% |
| CC(SCCNS(=O)(=O)c1cnn(C)c1)c1cccc(F)c1 (configuration not stated) | 13.07% |
